A short description of experiment [1]: qHTS assay for measurement of the activity of small molecule inhibitors on Zika virus induced Caspase-3 activity in human iPSC derived neural progenitor cells (hNPCs) (AID 1224857). Further: nearly all actives have a fitted effect of over 65% in size. In outline: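 Pretreat hNPCs with compound 1 h; infect ZIKV 2 FFU/cell; 6 h 37 C, 5% CO2; Caspase-Glo 3/7, 30 min RT; luminescence; normalize to no-virus and virus-only wells.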

Experiment [2] can be described thus: qHTS assay for measurement of the activity of small molecule inhibitors on Zika virus induced Caspase-3 activity in human astrocytoma cells (AID 1224859). In outline:
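Human SNB-19 astrocytoma cells in RPMI 1640 with 10% FBS receive compound one hour ahead of Zika virus at 2 FFU/cell. After 6 h infection, caspase-3/7 activity is detected by Caspase-Glo luminescence.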

The nature of experiment [3]: P-glycoprotein substrates identified in KB-3-1 adenocarcinoma cell line, qHTS therapeutic library screen (AID 1346986). Further: nearly all actives have a fitted effect of over 60% in size. The method in brief:
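Viability read by CellTiter-Glo after 72 h compound exposure in dose-response of KB-3-1 and KB-8-5-11 (P-gp-high) cells. Hits needed AC50 < 10 uM, >50% maximum response and curve class -1.1 to -2.4. Cherry-picks retested ± tariquidar, including pcDNA/MDR-19 HEK-293 pair.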

Experiment [4] can be described thus: P-glycoprotein substrates identified in KB-8-5-11 adenocarcinoma cell line, qHTS therapeutic library screen (AID 1346987). Further: nearly all actives have a fitted effect of over 65% in size. The method in brief:
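Luminescence from CellTiter-Glo, read 5 min after addition, quantified survival of KB-8-5-11 (P-gp-overexpressing) cells exposed to compounds for 72 h. AC50 was derived from concentration-response curves.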

SMILES strings stand for the structures. Records with an inconclusive call do not appear. Where a call stands in place of a potency, no number is given. Activity calls are given as the source filed them. The call rests on the fitted dose curve; in most records, active means well fitted curve in the direction sought with a large enough effect; inconclusive means small, poorly fitted or top-dose-only effect, or another doubt; inactive means no such curve, though single readings can be large; an effect the other way counts as inactive or inconclusive.

For the compound `Cc1cc(=O)oc2cc(O[C@@H]3SC[C@@H](O)[C@H](O)[C@H]3O)ccc12`, the Potency result in experiment [1] is “inactive”. Further, in experiment [2], the compound was called inactive.
`OC1(c2ccc(Cl)cc2)CCNCC1`: the Potency result in experiment [1] is “inactive”. Moreover, the result in experiment [2] was inactive.
Take `Cc1ccc2ccc(Cl)cc2n1`: the Potency result in experiment [1] was “inactive”. The call in experiment [2] was inactive.
In the case of `COc1ccc2nc(SCc3ncc(C)c(OC)c3C)[nH]c2c1`, the Potency result in experiment [1] is “inactive”. Further, in experiment [2], the compound was classed as inactive.
For the compound `CC1(C)OC(=O)Nc2ccc(Br)cc21`, the Potency entry in experiment [1] was “inactive”. Further, the compound was classed as inactive in experiment [2].
On to `CCCCCCCC(=O)[O-].CCCCCCCC(=O)[O-].[Zn+2]`, for which the Potency entry in experiment [1] was “inactive”. Further, in experiment [2], the result was inactive.
Turning to `O=[N+]([O-])c1ccc(O)c2ncccc12`, the Potency entry in experiment [1] was “inactive”. Besides, the compound was called inactive in experiment [2].
For `CN(C)CCN(Cc1ccsc1)c1ccccn1`, the Potency result in experiment [1] is “inactive”. In addition, the outcome in experiment [2] was inactive.
Regarding `C/C(=C1\CCOC(=O)S1)N(C=O)Cc1cnc(C)nc1N`, the Potency entry in experiment [1] is “inactive”. For the same compound, the compound was classed as inactive in experiment [2].
As for `C[C@@H]1CCC[C@H](C)N1CCCC(O)(c1ccccc1)c1ccccn1` (stereo partly specified), the Potency result in experiment [1] was “inactive”. The compound was called inactive in experiment [2].
On to `COC(=O)CCCCC(CCSS/C(CCO)=C(\C)N(C=O)Cc1cnc(C)nc1N)SC(C)=O` (stereo unspecified), for which the Potency result in experiment [1] was “inactive”. Moreover, the outcome in experiment [2] was inactive.
For the compound `CCCCN(CCN(CCCC)C(=O)N1CCOCC1)C(=O)N1CCOCC1`, the Potency entry in experiment [1] was “inactive”. Further, the call in experiment [2] was inactive.
With `Clc1ccc2c(c1)Nc1ccccc1S2`, in experiment [1], the Potency entry is “inactive”. In addition, the result in experiment [2] was inactive.
For `COc1ccc2cc(C=O)ccc2c1`, the Potency entry in experiment [1] was “inactive”. Also, in experiment [2], the compound was classed as inactive.
For `CCC(CN)=C(c1ccccc1)c1ccccc1`, the Potency entry in experiment [1] was “inactive”. For the same compound, in experiment [2], the compound was called inactive.
`CC(C)(C)c1cc(C=O)cc(C(C)(C)C)c1O`: the Potency result in experiment [1] is “inactive”. For the same compound, the outcome in experiment [2] was inactive.
`CCOC(=O)c1ccc(OCCN2C[C@H](O)[C@@H](O)[C@H](O)[C@H]2CO)cc1`: the Potency entry in experiment [1], in experiment [3] and in experiment [4] was “inactive” each time. The call in experiment [2] was inactive.
Regarding `Nc1nc(=O)n([C@@H]2O[C@H](CO)[C@@H](O)[C@@H]2F)cc1I`, the Potency result in experiment [1] is “inactive”. For the same compound, the compound was classed as inactive in experiment [2].
On to `CCCCCCCCCCCCCCCCCCN(C)C`, for which, in experiment [1], the Potency entry is “inactive”. Also, in experiment [2], the compound was classed as inactive.
With `O=C1Nc2cc(Cl)ccc2Oc2ccccc21`, the Potency entry in experiment [1] is “inactive”. In addition, the call in experiment [2] was inactive.
Consider `Cc1cccc(OCC(O)CNC(C)(C)C)c1C` (stereo unspecified), for which the Potency entry in experiment [1] is “inactive”. Moreover, in experiment [2], the compound was called inactive.
`CN1CCCN=C1/C=C/c1cccs1`: the Potency entry in experiment [1] was “inactive”. Moreover, the outcome in experiment [2] was inactive.
As to `CCCC(=O)O[C@]1(C(=O)CC)CC[C@H]2[C@@H]3CCC4=CC(=O)CC[C@]4(C)[C@H]3[C@@H](O)C[C@@]21C`, the Potency entry in experiment [1] was “inactive”. For the same compound, the outcome in experiment [2] was inactive.
`Cc1oc(=O)oc1COC(=O)[C@@H]1N2C(=O)[C@@H](NC(=O)[C@H](N)c3ccccc3)[C@H]2SC1(C)C`: the Potency result in experiment [1] was “inactive”. Besides, the result in experiment [2] was inactive.
Consider `O=C1Cc2cc(Cl)ccc2N1`, for which the Potency result in experiment [1] was “inactive”. Besides, in experiment [2], the outcome was inactive.
As for `COCCc1ccc(OCC2CO2)cc1` (stereo unspecified), in experiment [1], the Potency result is “inactive”. In experiment [2], the outcome was inactive.
For `C=CCNc1nc(NCC=C)nc(N2CCN(C(c3ccc(F)cc3)c3ccc(F)cc3)CC2)n1`, in experiment [1], the Potency entry is “inactive”. Besides, the outcome in experiment [2] was inactive.
For `CCOCCn1c(C2CCN(CCc3ccc(C(C)(C)C(=O)O)cc3)CC2)nc2ccccc21`, in experiment [1], the Potency result was “inactive”. Further, the call in experiment [2] was inactive.
For `COc1cc(S(N)(=O)=O)cc(C(=O)O)c1OC`, the Potency result in experiment [1] is “inactive”. The result in experiment [2] was inactive.
On to `CCCCCN(CCCOC)C(=O)C(CCC(=O)O)NC(=O)c1ccc(Cl)c(Cl)c1` (stereo unspecified), for which, in experiment [1], the Potency result is “inactive”. The result in experiment [2] was inactive.
For the compound `Cc1c(F)cc2c(=O)c(C(=O)O)cn3c2c1CCC3C` (stereo unspecified), the Potency result in experiment [1] is “inactive”. Also, the result in experiment [2] was inactive.
On to `COC(=O)/C=C\C(=O)OC`, for which, in experiment [1], the Potency entry is “inactive”. Further, the compound was called inactive in experiment [2].
`O=C(O)Cn1cnnn1`: the Potency result in experiment [1] is “inactive”. Also, the compound was called inactive in experiment [2].
Take `Cc1onc(-c2ccccc2)c1C(=O)Cl`: the Potency entry in experiment [1] was “inactive”. Further, the outcome in experiment [2] was inactive.
With `COC(=O)c1cc(Cl)c(NC(C)=O)cc1OC`, the Potency entry in experiment [1] was “inactive”. Moreover, the result in experiment [2] was inactive.
Consider `CN(C)CCN1CCN(c2cccc(Cl)c2)C1=O`, for which the Potency entry in experiment [1] was “inactive”. For the same compound, in experiment [2], the compound was classed as inactive.
As to `C=CC[N+]1([C@H]2C[C@H]3[C@@H]4CC[C@H]5C[C@H](OC(C)=O)[C@@H](N6CCCCC6)C[C@]5(C)[C@H]4CC[C@]3(C)[C@H]2OC(=O)CC)CCCCC1`, the Potency entry in experiment [1], in experiment [3] and in experiment [4] was “inactive” each time. The compound was classed as inactive in experiment [2].
In the case of `CCC(=O)O[C@H]1[C@H](O[C@@H]2[C@@H](C)[C@H](O[C@H]3C[C@@](C)(OC)[C@@H](O)[C@H](C)O3)[C@@H](C)C(=O)O[C@H](CC)[C@@](C)(O)[C@H](O)[C@@H](C)C(=O)[C@H](C)C[C@@]2(C)O)O[C@H](C)C[C@@H]1N(C)C`, the Potency result in experiment [1] was “inactive”. For the same compound, the outcome in experiment [2] was inactive.
Turning to `COc1cc(OC)nc(O[C@H](C(=O)O)C(OC)(c2ccccc2)c2ccccc2)n1`, the Potency result in experiment [1] is “inactive”. For the same compound, the result in experiment [2] was inactive.
As for `Cc1c(N)cccc1C(F)(F)F`, in experiment [1], the Potency entry is “inactive”. The compound was classed as inactive in experiment [2].
As for `CC(=O)[C@@]1(O)CC[C@H]2[C@@H]3C[C@H](C)C4=CC(=O)CC[C@]4(C)[C@H]3CC[C@@]21C`, the Potency result in experiment [1] was “inactive”. For the same compound, the result in experiment [2] was inactive.
As to `CC(C)(C)NCC(O)COc1ccccc1OCC1CCCO1` (stereo unspecified), in experiment [1], the Potency entry is “inactive”. For the same compound, the call in experiment [2] was inactive.
As to `CCOC(=O)C(=O)c1csc(NC=O)n1`, the Potency entry in experiment [1] was “inactive”. Moreover, the compound was classed as inactive in experiment [2].
Take `OC1(c2ccccc2)CCNCC1`: the Potency result in experiment [1] was “inactive”. Besides, the result in experiment [2] was inactive.
`CCn1ccc(NS(=O)(=O)c2ccc(N)cc2)nc1=O`: the Potency result in experiment [1] is “inactive”. Further, in experiment [2], the compound was classed as inactive.
For the compound `Cc1ccc(C(=O)Oc2ccc(C(O)CNC(C)(C)C)cc2OC(=O)c2ccc(C)cc2)cc1` (stereo unspecified), the Potency entry in experiment [1] was “inactive”. For the same compound, in experiment [2], the outcome was inactive.
